Reference: PubChem BioAssay AID624418 (National Center for Advancing Translational Sciences (NCATS), 2012)
About 530 (0.13%) of roughly 410,000 compounds were called active. Not shown: some 5% with an inconclusive outcome. What follows is part of a selection rich in actives, with near analogues and random picks from the rest. Unmarked numbers belong to inactive results. Calls follow the shape of the dose curve; as a rule, active = well fitted inhibition curve with a large enough effect; inconclusive = small, poorly fitted or top-dose-only effect, or another doubt; inactive = no such curve, though single readings can be large or run the other way.

test: qHTS of GLP-1 Receptor Inverse Agonists: Cytotox Screen; conditions: HEK293 cAMP-luciferase reporter cells, luminescence, 24 h; series mostly up to 38.3 µM; activity change, negative = inhibition: at the top concentration;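 also: loss of luciferase light is scored as toxicity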
Method in brief: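 Cells in DMEM/10% Nu serum/1% pen-strep, 1536-well format. Pre-incubated 12 h, dosed with 23 nL compound, incubated a further 24 h. Luciferase detection, 12 min at room temp, luminescence.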
% is scaled to controls: 0 for no effect and ±100 for the full control effect; potency is read from the fitted curve at half-maximal effect.

Compared with `COC(=O)c1cnn(-c2ccc(C(=O)Nc3ccc(OC(F)(F)F)cc3)cc2)c1N`, `Cc1cc2c(cc1S(=O)(=O)CCC(=O)Nc1ccc(OC(F)(F)F)cc1)OCC(=O)N2` is lower in “activity change, negative = inhibition” value: -0.598% for the first, -12.7% for the second.

First: Cc1ccc2nc(COc3ccccc3NC(=O)Nc3ccc(F)c(Cl)c3)cc(=O)n2c1
Second: COc1ccccc1NC(=O)c1cc(C2CC2)nc2c1c(C)nn2-c1ccc(C)cc1
The “activity change, negative = inhibition” value of the first is higher: 0.117% for the first, -5.07% for the second.

Going from `COc1ccc(NC(=O)CN2CCCN(Cc3ccccc3)S2(=O)=O)cc1` to `COc1ccc(NC(=O)C(c2ccccc2)N2Cc3ccccc3C2=O)cc1` (stereo unspecified), the “activity change, negative = inhibition” value falls from 17.2% to 3.88%.

Compared with `Cc1ccc(OC(=O)CSc2nnc(-c3cccs3)o2)cc1`, `CSc1oc(-c2cccs2)nc1S(=O)(=O)c1ccc(Br)cc1` is higher in “activity change, negative = inhibition” value: 1.35% for the first, 27.9% for the second.

Compared with `COc1ccc(Cn2c(C(=O)O)c(CNCCc3cccs3)c3ccc(OC)cc32)cc1`, `COc1ccc(CCNCc2c(C(=O)O)c(C)n(Cc3cccc(C)c3)c2C)cc1OC` is higher in “activity change, negative = inhibition” value: -17.4% for the first, -1.48% for the second.

First: Cc1ccc(-c2noc(CSc3nnc(-c4ccc(Cl)cc4)n3C)n2)cc1
Second: Cc1ccc(Nc2c(-c3ccc(Cl)cc3)nc3sccn23)c(C)c1
The “activity change, negative = inhibition” value of the first is higher: 4.15% for the first, -9.65% for the second.

Compared with `Cc1ccc(C(=O)Nc2ccccc2F)cc1S(=O)(=O)N1CCOCC1`, `CCOc1ccc(NC(=O)C2CCN(S(=O)(=O)c3cc(-c4noc(C)n4)ccc3C)CC2)cc1` is lower in “activity change, negative = inhibition” value: 23.2% for the first, -6.45% for the second.

Going from `Cc1cc2c(cc3c(SCc4cccc(Cl)c4)nnc(C)n32)o1` to `Cc1cccc(CSc2nc3ccncc3n2CC(=O)N(C)C2CCCCC2)c1`, the “activity change, negative = inhibition” value falls from 1.1% to 0.871%.

First: CCOc1ccc(CCNC(=O)CN(c2ccc(C)cc2)S(=O)(=O)N(C)C)cc1OCC
Second: COc1ccc(N(CC(=O)NCCc2ccc(Cl)cc2)S(=O)(=O)c2c(C)nn(C)c2C)cc1
The “activity change, negative = inhibition” value of the first is higher: 0.596% for the first, -6.46% for the second.

Compared with `CC(=O)c1ccc(N2CCN(C3C(=O)c4ccccc4N3C(C)=O)CC2)cc1` (stereo unspecified), `CC(C)CC(=O)NCC(c1ccc2c(c1)OCO2)N1CCN(c2ccc(F)cc2)CC1` (stereo unspecified) is lower in “activity change, negative = inhibition” value: 1.24% for the first, 0.505% for the second.

First: Cc1cc(-c2ccc(C)c(S(=O)(=O)N3c4ccccc4CC3C)c2)on1 (stereo unspecified)
Second: Cc1ccc(Nc2nnc(-c3ccc(C)c(S(=O)(=O)N4CCCCC4)c3)c3ccccc23)cc1
The “activity change, negative = inhibition” value of the first is lower: -4.7% for the first, 10.8% for the second.

Compared with `Cc1ccc(-n2c(=O)c3cccnc3n2CC(=O)Nc2ccccc2C(F)(F)F)cc1C`, `COc1ccc2c(c1)c(N1CCCC1=O)c(C(=O)Nc1ccccc1C(F)(F)F)n2C` is lower in “activity change, negative = inhibition” value: 0.785% for the first, -1.4% for the second.

Compared with `Cc1nn(-c2ccc(N3CCCCC3)nn2)c(C)c1CCC(=O)NCc1ccc(F)cc1`, `Cc1ccc(CNC(=O)CCc2c(C)nc3c(c(C)nn3-c3ccccc3)c2C)cc1` is higher in “activity change, negative = inhibition” value: 1.15% for the first, 12.6% for the second.

First: S=C(NCCc1ccccc1)NCc1ccccc1Cl
Second: Cc1nc2c(-c3ccccc3)c(C)nn2c(C)c1CCC(=O)NCCc1ccccc1
The “activity change, negative = inhibition” value of the first is lower: -14.8% for the first, 2.89% for the second.

Going from `CCCCNC(=S)N/N=C1\CCCCc2ccccc21` to `CCOc1ccc(C(=O)Nc2ccc3nc4c(c(Nc5ccccc5OC)c3c2)CCCC4)cc1`, the “activity change, negative = inhibition” value falls from -18% to -22.1%.

Compared with `CCN(CCCNC(=O)c1cc(Nc2ccc(OC)cc2)nc2ccccc12)c1cccc(C)c1`, `COc1ccc(CNc2nc(-c3ccccc3)nn2C(=O)c2ccccc2OC)cc1` is lower in “activity change, negative = inhibition” value: 145% for the first, 3.12% for the second.

First: CCc1ccc(NC(=O)CSc2nc3c([nH]c4ccccc43)c(=O)n2-c2cccc(OC)c2)cc1
Second: COc1cccc(NC(=O)CSc2cc(=O)n(C)c3ccc(Cl)cc23)c1
The “activity change, negative = inhibition” value of the first is lower: -2.28% for the first, 1.69% for the second.

Going from `Fc1ccc(CN2CCc3nc(Nc4ccccc4)ncc3C2)cc1F` to `Clc1cccc(-n2ncc3c(NCCc4ccccc4)ncnc32)c1`, the “activity change, negative = inhibition” value rises from -20% to -12.3%.

First: COc1ccccc1-c1cc(C(F)(F)F)nc(S(=O)(=O)CCCC(=O)Nc2ccc(F)cc2F)n1
Second: CC(CNC(=O)c1nnc(Cc2cccc(F)c2)o1)c1ccccc1 (stereo unspecified)
The “activity change, negative = inhibition” value of the first is lower: -12.6% for the first, 0.552% for the second.

Compared with `O=C1c2ccccc2C(=O)C1C(=O)C1CC1`, `CCC1CCCCN1S(=O)(=O)c1ccc(NC(=O)c2cc(=O)c3ccccc3o2)cc1` (stereo unspecified) is higher in “activity change, negative = inhibition” value: -4.71% for the first, 2.36% for the second.

Going from `C/C(=N\NC(=O)c1ccc(CSc2nc(C)cc(C)n2)cc1)C1CCCCC1` to `CCOC(=O)Cn1c(=O)n(C2CCCCC2)c2nc(-c3cccc(OC)c3)nc(C(N)=O)c21`, the “activity change, negative = inhibition” value rises from -16.1% to 1.53%.

Going from `Cc1ccc(-n2cnc3cc(C(=O)NCCC4=CCCCC4)ccc32)cc1Cl` to `O=C(NCCc1ccc(Cl)cc1)c1ccc2c(c1)N(Cc1ccc(F)cc1)C(=O)CS2`, the “activity change, negative = inhibition” value falls from -0.346% to -10.6%.

First: O=C(CSc1cn(CC(=O)N2CCOCC2)c2ccccc12)Nc1ccccc1
Second: CCCN(C(=O)Cn1cc(S(=O)(=O)N2CCN(c3ccccc3F)CC2)c2ccccc2c1=O)c1cccc(C)c1
The “activity change, negative = inhibition” value of the first is higher: 1.07% for the first, -2.03% for the second.

Going from `CCCCOC(=O)/C(C#N)=C/c1ccc(-c2cccc(C(F)(F)F)c2)o1` to `CCc1cccc(NC(=O)c2cc(-c3ccccc3)n[nH]2)c1`, the “activity change, negative = inhibition” value falls from 24% to 0.207%.

Going from `CCSc1nnc2c(n1)OC(c1ccc(OCC(=O)O)cc1)Nc1ccccc1-2` (stereo unspecified) to `CCOc1ccc(-c2nonc2NC(=O)c2oc3ccc(CC)cc3c2C)cc1`, the “activity change, negative = inhibition” value rises from -17.3% to -6.03%.

Compared with `Cc1ccc2oc(=O)c3cnn(CC(=O)NCc4ccccc4Cl)c3c2c1`, `CCCN(CCC)CCCNC(=O)Cn1ncc2c3ccccc3n(Cc3ccccc3)c2c1=O` is lower in “activity change, negative = inhibition” value: 0.436% for the first, -1.81% for the second.

Going from `O=C(CNCc1ccc(Cl)cc1)Nc1cccc(C(=O)O)c1` to `Cc1cn(C)c(CC(=O)NCc2ccc(Cl)cc2)c1C(=O)O`, the “activity change, negative = inhibition” value rises from -7.74% to -7.39%.

First: CCn1cc(C(=O)OCC(=O)Nc2cc(C)cc(C)c2)c(=O)c2ccc(C)nc21
Second: Cc1cc(C)cc(NC(=O)CCS(=O)(=O)c2cc3c4c(c2)CCN4C(=O)CC3)c1
The “activity change, negative = inhibition” value of the first is higher: 1.31% for the first, 1.12% for the second.

Compared with `CCOC(=O)N1CCc2c(sc3c2c(=O)n(-c2ccc(CC)cc2)c(=O)n3C)C1`, `Cc1ccc(NC(=O)Cn2c(=O)n(-c3ccccc3)c(=O)c3c4c(sc32)CCCC4)cc1` is lower in “activity change, negative = inhibition” value: 8.52% for the first, -4.75% for the second.

First: O=C(c1ccc(C(F)(F)F)cc1)N1CCC(c2nc(-c3ccc(S(=O)(=O)N4CCCC4)cc3)no2)CC1
Second: COc1cccc(Cn2c(SCc3ccc(C(=O)N4CCC(C)CC4)cc3)nc3ccncc32)c1
The “activity change, negative = inhibition” value of the first is lower: -10.9% for the first, -1.45% for the second.

Going from `CCN(CCCNC(=O)c1c(C)oc2ncn(CC(C)C)c(=O)c12)Cc1ccccc1` to `Cc1cn(C)c(CC(=O)NCc2ccccc2)c1C(=O)O`, the “activity change, negative = inhibition” value rises from 1.92% to 5.49%.

Going from `CCNC(=O)CC1C(=O)N(c2ccc(F)cc2)C(=O)N1Cc1ccc(C)cc1` (stereo unspecified) to `CCn1cc(C(=O)NCc2ccc(C)cc2)c(=O)c2cc(S(=O)(=O)N3CCc4ccccc4C3)ccc21`, the “activity change, negative = inhibition” value rises from -12.9% to -11.4%.

Compared with `CCOC(=O)c1[nH]c(C)c(CCC(=O)NCc2ccccc2C)c1C`, `CCOc1cc(C(=O)NCCc2csc3nc(-c4ccc(C)cc4)nn23)cc(OCC)c1OCC` is higher in “activity change, negative = inhibition” value: 2.99% for the first, 7.6% for the second.

Compared with `Cc1ccc2oc3c(c(=O)c2c1)C(c1ccc([N+](=O)[O-])cc1)N(CCCN1CCOCC1)C3=O` (stereo unspecified), `CCCCN1CC(c2nc3ccccc3n2CCCCOc2ccc(C)cc2C)CC1=O` (stereo unspecified) is lower in “activity change, negative = inhibition” value: 3.33% for the first, -18.1% for the second.

First: CCOc1ccc(C(NC(=O)c2cc(OC)c(OC)c(OC)c2)c2cc(Cl)c3cccnc3c2O)cc1 (stereo unspecified)
Second: CCOC(=O)c1cc(-c2ccc(OC)c(S(=O)(=O)Nc3ccc(OC)cc3OC)c2)on1
The “activity change, negative = inhibition” value of the first is lower: -29% for the first, 2.54% for the second.

Compared with `O=C(NC1CCN(Cc2ccccc2)CC1)c1ccc(Cn2c(=O)c3ccccc3n(Cc3cccc(F)c3)c2=O)cc1`, `CC(=O)N1CCc2cc(S(=O)(=O)NC(Cc3ccccc3)C(=O)NCc3ccc(C)cc3)ccc21` (stereo unspecified) is lower in “activity change, negative = inhibition” value: 10.6% for the first, -0.157% for the second.

First: CN(Cc1ccccc1)C(=O)c1cn(C)c2ccc(S(=O)(=O)N(C)C3CCCCC3)cc2c1=O
Second: Cc1cc(C)cc(NS(=O)(=O)c2ccc3[nH]cc(C(=O)N4CCCCC4)c(=O)c3c2)c1
The “activity change, negative = inhibition” value of the first is higher: 3.25% for the first, -4.69% for the second.

First: Cc1ccc(S(=O)(=O)NCc2nc3nc(C)cc(C)n3n2)cc1
Second: CCN(CC)S(=O)(=O)c1ccc(C(=O)N=c2sc3cccc(OC)c3n2C)cc1
The “activity change, negative = inhibition” value of the first is lower: 2.32% for the first, 5.63% for the second.

Going from `COc1ccc(NC(=O)CCCc2nnc3n(CCC(C)C)c(=O)c4sccc4n23)c(OC)c1` to `CCCCn1cc(S(=O)(=O)c2ccc(OCC)cc2)c(=O)c2cc(OC)c(OC)cc21`, the “activity change, negative = inhibition” value falls from 5.32% to -4.49%.

Compared with `Cc1cccc(NC(=O)N2CCN(C)c3ncccc32)c1C`, `CCc1ccc(NC(=O)c2cc(S(=O)(=O)N3CCCC(C)C3)cn2C)cc1` (stereo unspecified) is lower in “activity change, negative = inhibition” value: 0.303% for the first, -16.5% for the second.

Going from `O=C(c1cccs1)c1cn(CCOc2ccc(Cl)cc2)c2ccccc12` to `CCOc1ccc(N2CC(c3nc4ccccc4n3CCOc3ccc(OC)cc3)CC2=O)cc1` (stereo unspecified), the “activity change, negative = inhibition” value falls from 0.0889% to -12%.

First: O=C(NCc1ccccc1Cl)c1cccn1-c1nnc(N2CCCCC2)s1
Second: CC(C)(C)OC(=O)N1CCC(c2c(C(=O)N3CCN(c4cccc(Cl)c4)CC3)cnn2-c2cccc(Cl)c2)CC1
The “activity change, negative = inhibition” value of the first is lower: -1.65% for the first, 1.54% for the second.

First: CNc1ccc(-c2nc(-c3ccco3)no2)cc1[N+](=O)[O-]
Second: COc1cc(/C=C/C(=O)N2CCc3ccccc3C2)cc(OC)c1OC
The “activity change, negative = inhibition” value of the first is lower: 2.51% for the first, 3.72% for the second.

With `CC1(C(=O)N/N=C/c2cc3c(cc2Br)OCO3)CC1(Br)Br` (stereo unspecified) the “activity change, negative = inhibition” value was 5.99%.

For `Oc1ccc(N=Nc2nccs2)c(O)c1`, the Potency was 8.91 µM (active).
For `Oc1ccc2ccccc2c1N=Nc1nccs1`, the Potency was 4.47 µM (active).
In the case of `CCCC1CCC(=NNC(=S)NCCc2ccccc2)CC1` (stereo unspecified), the Potency is reported as 4.47 µM (active).
For `C/C(=N\NC(=O)c1ccc(C)cc1)C1C(=O)c2ccccc2C1=O`, the Potency was 4.47 µM (active).
For `O=C(CCl)Nc1cccc(CP(=O)(c2ccccc2)c2ccccc2)c1`, the Potency was 3.16 µM (active).
For `O=S(=O)([N-]c1nc2ccccc2nc1-[n+]1ccc(Cc2ccccc2)cc1)c1ccc(Br)s1`, the Potency was 10 µM (active).
With `CC1CC2=C(CC1/C=N/NC(N)=S)C(C)(C)CCC2` (stereo unspecified) the Potency was 2.24 µM (active).
With `COc1ccccc1Nc1c2c(nc3ccc(NC(=O)/C=C/c4cc(OC)c(OC)c(OC)c4)cc13)CCCC2` the Potency was 4.47 µM (active).
In the case of `CC(C)Oc1c(Br)cc(Br)cc1/C=N/NC(N)=S`, the Potency is reported as 2.51 µM (active).
